This is a sample that favours compounds with a hit; in the whole collection about 2.3% have one here.
M1 antag – human CHRM1 antagonism. inhibition, % at 3 µM. P11229. CHO-K1 hM1, Fluo-8 calcium fluorescence, ACh EC80 antagonist. 1.3% of 360,000 active;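 active = percent inhibition above its own plate's cutoff, namely the mean of that plate's compound wells plus 3 SD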;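 also: peak over basal fluorescence ratio during 140 s after agonist addition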
Target sequence (P11229 whole entry, looked up): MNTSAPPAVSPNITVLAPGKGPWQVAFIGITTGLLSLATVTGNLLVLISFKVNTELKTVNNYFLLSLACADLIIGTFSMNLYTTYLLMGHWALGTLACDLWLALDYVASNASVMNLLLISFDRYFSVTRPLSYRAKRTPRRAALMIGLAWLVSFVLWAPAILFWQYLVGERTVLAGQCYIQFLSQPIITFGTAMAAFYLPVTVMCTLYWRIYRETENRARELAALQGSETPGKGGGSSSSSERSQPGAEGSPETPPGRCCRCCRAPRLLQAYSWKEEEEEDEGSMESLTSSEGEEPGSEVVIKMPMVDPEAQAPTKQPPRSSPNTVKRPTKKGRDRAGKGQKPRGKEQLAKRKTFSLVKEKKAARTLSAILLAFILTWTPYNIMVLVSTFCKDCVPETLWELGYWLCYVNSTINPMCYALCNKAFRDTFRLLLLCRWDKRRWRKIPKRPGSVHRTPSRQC
M1 PAM – human CHRM1 positive allosteric modulation | CHO-K1 hM1, Fluo-8 calcium fluorescence, ACh EC20; 0% = ACh EC20, 100% = maximal ACh | activation, % at 3 µM | 0.088% of 360,000 active; in the data active = activation above about 19%, passing the limit was not always enough
M1 PAM parental – M1 PAM counterscreen hit in parental CHO-K1 cells | ATP EC20, Fluo-8 calcium fluorescence; 0% at ATP EC20, 100% at ATP max | activation, % at 3 µM | 0.02% of 360,000 active | AID 602247;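 active = activation above the run cutoff, the mean activation of all test compounds plus 3 SD, cut at about 40% in these data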;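 also: peak over basal fluorescence ratio in a 140 s read after ATP addition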
M1 ag parental – counter-screen for M1 agonists: effect in parental CHO-K1 cells | Fluo-8 calcium fluorescence; scaled to maximal ATP response, vehicle zero | activation, % at 3 µM | 0.48% of 360,000 active; in the data active = activation above about 15%;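 also: untransfected CHO-K1 host cells lacking M1 receptor as counterscreen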
M1 ag – agonists of human M1 muscarinic receptor; P11229; CHO-K1 hM1, Fluo-8 calcium fluorescence, agonist mode; 0% DMSO, 100% acetylcholine EC100; activation, % at 3 µM; 0.33% of 360,000 active;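 active = activation above the run's mean compound activation plus 3 SD, cut at about 16% in these data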;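 also: peak over basal fluorescence ratio within a 140 s kinetic read after compound addition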
CHO-K1 Ca antag – counter-screen for M1 antagonists: effect in parental CHO-K1 cells; ATP-induced calcium, Fluo-8 fluorescence; inhibition, % at 3 µM; 0.6% of 360,000 active; AID 602250;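 active = inhibition above a per-plate cutoff, the plate's mean sample inhibition plus 3 SD, cut at about 24% in these data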
Large screens that a line does not name were inactive.

O=[N+]([O-])c1cc(-n2cnnn2)ccc1N1CCC(Cc2ccccc2)CC1	CHO-K1 Ca antag 24.7
CCC(C)NC(C(=O)Nc1ccc(Cl)c([N+](=O)[O-])c1)c1ccccc1 (centres undefined)	none
CN1CCN(CCC(=O)N2c3ccccc3Sc3ccc(C(F)(F)F)cc32)CC1	M1 antag 41.7
COc1ccc(NS(=O)(=O)c2cc(NC(=O)CCNC(C)=O)ccc2N2CCCCC2)cc1	M1 antag 44
O=C(c1ccc(CN2CCOCC2)cc1)N1CCC(Cc2ccccc2)CC1	none
CC(C)C(C(=O)N1CCN(Cc2ccccc2)CC1)c1ccccc1 (centres undefined)	M1 antag 89.0
FC(F)(F)c1cccc(/C=N/NC(=S)NC2CCCCC2)c1	M1 ag parental 18.6
CN(C)CCCN=C(NO)c1ccc(Cl)cc1Cl	M1 ag 49.9
Cc1ncc(C[n+]2csc(CCOC(=O)C34CC5CC(CC(C5)C3)C4)c2C)c(N)n1	none
CC1=NN(c2ccccc2)C(=O)/C1=C\C=C1/N(C)c2ccccc2C1(C)C	M1 antag 26, M1 ag parental 32, M1 ag 23
CCOC(=O)CCNCc1ccc(F)cc1	M1 antag 40
CCOC(=O)c1cnc(Cc2ccccc2)[nH]c1=O	M1 antag 25
CC(C)NC(=O)c1ccc2c(c1)N(CC(=O)N1CCCC1)C(=O)C(C)(C)O2	none
CCOC(=O)C1CCC(CNCc2ccc(Cl)cc2)CC1 (centres undefined)	M1 antag 45
CC(C)(C)NC(=O)COc1coc(CN2CCN(Cc3ccccc3)CC2)cc1=O	none
CC(=O)Nc1ccc(S(=O)(=O)NCCc2ccc(S(N)(=O)=O)cc2)cc1	none
Cc1sc2ncnc(NCC(c3ccco3)N3CCCC3)c2c1C (centres undefined)	M1 antag 91
CCNC(=O)C1(C)CCCN(C(=O)c2ccc3c(c2)C(C)(C)CCC3(C)C)C1 (centres undefined)	none
O=C(CN1CCCC1)N1c2ccccc2Sc2ccc(Cl)cc21	M1 antag 99
O=C(Nc1ccccc1Cl)c1ccc2c(=O)n3c(nc2c1)CCC3	none
CCOC(=O)C1CCCN(CCC(=O)Nc2ccc3c(c2)CCC3)C1 (centres undefined)	M1 ag 23.1
COC(=O)Cc1ccc(OC2(C)CCN(Cc3csc4ccccc34)C2)cc1 (centres undefined)	M1 antag 29
CC(C[N+](C)(C)C)OC(=O)C1(c2ccccc2)CCCC1 (centres undefined)	M1 antag 93
O=C(/C(N=Nc1cccc([N+](=O)[O-])c1)=C(/O)c1ccc(Br)cc1)C(F)(F)F	M1 antag 48
O=C(O)/C=C/C(=O)N1CCN(C(c2ccccc2)c2ccccc2)CC1	M1 antag 42
CCOc1cccc(OCCCCN2CCCCC2)c1	M1 antag 19.3
COc1ccccc1N1CCN(Cc2cc(=O)oc3cc(C)cc(C)c23)CC1	none
COc1ccc(-n2cc(-c3ccccc3)c3c(NCCCN4CCOCC4)ncnc32)cc1	none
CC(C)(C)c1ccc(C(=O)N2CCC(=O)N(C(COCc3ccccc3)Cc3ccccc3)CC2)cc1 (centres undefined)	M1 antag 33
CCCN1CCN(CCCNC(=O)c2ccc(CS(=O)c3ccc(OC)cc3)o2)CC1 (centres undefined)	none
CC(C)Oc1ccccc1C1(c2ccccc2)NC(=O)NC1=O (centres undefined)	none
CCCCOc1ccc(C(O)C(CN2CCCCC2)c2ccccc2)cc1 (centres undefined)	M1 antag 34.7
O=C(Nc1ccc(OC(F)F)cc1)Nc1cccc(C(F)(F)F)c1	M1 antag 23.8, CHO-K1 Ca antag 26.8
CN(C(=O)COC(=O)c1ccc2c(c1)OCCO2)C1CCCCC1	none
COC(=O)c1ccc(/C=C/c2c(-c3ccsc3)sc3ccccc23)cc1	M1 antag 39.6
CNC(=S)N(Cc1ccc(OC)cc1)C1CC(=O)N(c2ccc(OC)cc2)C1=O (centres undefined)	none
COc1cccc(C(=O)OCC(=O)Nc2ccccc2N2CCOCC2)c1	none
Cc1ccc2nc(SCc3nc4c(cnn4-c4ccccc4)c(=O)[nH]3)[nH]c2c1	CHO-K1 Ca antag 27
Cc1cc(C)nc(NC(=NCCc2c[nH]c3ccccc23)NC(=O)Nc2ccc(Cl)c(Cl)c2)n1	none
CC(C)c1ccc(C(=O)CN2C(=O)NC3(CCc4ccccc43)C2=O)cc1 (centres undefined)	none
COCCNC(=S)N1CCC(C(=O)c2ccc(F)cc2)CC1	none
CC1CCN(c2ccc3c(c2)S(=O)(=O)c2cccc(C(=O)NCc4ccc(F)cc4)c2C3=O)CC1	none
CC(C)(C)c1ccc(-n2nc(C#N)c(Cl)cc2=O)cc1	M1 antag 45, CHO-K1 Ca antag 30
CCC1Sc2ccc(S(=O)(=O)Nc3ccc(OC)c(OC)c3)cc2NC1=O (centres undefined)	CHO-K1 Ca antag 33.6
CC(C)N1CCC(=O)NC1=O	none
CC1=NN(c2ccccc2)C(=O)/C1=C/c1cn(C)c2ccccc12	none
Cc1cc2c(c(=O)n1CC1CCCO1)C(c1ccc3c(c1)OCO3)C(C#N)=C(N)O2 (centres undefined)	none
CCCN1C(=O)c2ccccc2NC1c1ccc(O)c(OCC)c1 (centres undefined)	none
O=c1c(Cc2ccccc2)c(O)ccn1C1CCCCCCC1	none
CCc1ccccc1NC(=O)c1ccc(CN2CCC(Cc3ccccc3)CC2)cc1	M1 antag 38.0
CC(C)Oc1ccc(CN2CCC2(C)C(=O)NCc2cccc3ccccc23)cc1 (centres undefined)	none
Cc1ccc(N(C)C(=O)N2CCN(S(=O)(=O)c3ccc(C)cc3)CC2)cc1	M1 PAM 25, M1 ag 19
Cc1cc2c(cc1C)N(C(=O)CSc1nncn1C)C(C)(C)c1ssc(=S)c1-2	none
CC1CC(C)CN(c2nc3c(c(=O)[nH]c(=O)n3C)n2CCCSc2nc3ccccc3s2)C1 (centres undefined)	none
Cc1ccc(N/C(N)=N/c2nc(C)cc(C)n2)cc1	none
Cc1ccc(S(=O)(=O)N2CCOCC2)cc1C(=O)NCC1CCCCC1	none
CN1CCCC(CC2Oc3ccccc3Sc3ccccc32)C1 (centres undefined)	M1 antag 99.3
COc1ccc(-c2cc(C(F)(F)F)n3nc(C(=O)Nc4c(C)n(C)n(-c5ccccc5)c4=O)c(Cl)c3n2)cc1	CHO-K1 Ca antag 26
COc1ccc(NC(=O)c2cc(C)cc(C)c2)cc1S(=O)(=O)N1CCCCC1	none
C[C@@H](CN1C2=NC[C@H](Cc3ccc(O)cc3)N2C[C@H]1Cc1ccc(O)cc1)NC(=O)CCC1CCCCC1	none
Cc1ccc(CN(C)C(=O)c2ccc(S(=O)(=O)N(C)c3ccccc3)cc2)o1	M1 antag 40
Cc1c(C(=O)N2CCCCC2)nn(-c2ccc(Cl)cc2)c(=O)c1C#N	none
CCN(C(=O)CN1C(=O)COc2ccc(S(=O)(=O)N3CCCCCC3)cc21)c1cccc(C)c1	M1 ag parental 34.9
O=C(N/N=C/c1cc(Br)cc(Br)c1O)c1cccc(N2CCCC2=O)c1	CHO-K1 Ca antag 34
Cc1ccc(C(C)C)c(OCCNC(=O)c2cncc(Br)c2)c1	none
CC1CCN(S(=O)(=O)c2ccc(NC(=O)CN3CCCC(C)C3)cc2)CC1 (centres undefined)	none

Assay outcomes: PubChem, The Scripps Research Institute Molecular Screening Center
